Screens as filed in PubChem.
H9c2 protect: modulators protecting cardiomyocytes from myocardial damage | H9c2 cardiomyocytes, H2O2 injury protection, ATPLite, 2 h | protection from H2O2 cell death, % at 20 µM | 0.63% of 360,000 active;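 active = compounds giving at least 50% protection of heart cells from peroxide-induced death in the single-dose screen, raw or plate-pattern-corrected value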;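 also: 0% = DMSO wells with peroxide and 100% = DMSO wells without peroxide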
PfM18AAP inh: blocks P. falciparum M18 aspartyl aminopeptidase; AID 1822; inhibition, % at 7.35 µM; 1.2% of 290,000 active; recombinant PfM18AAP, H-Glu-NHMec fluorogenic cleavage;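 active = inhibition above the campaign mean inhibition over all tested compounds plus 3 SD, cut at about 28% in these data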;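 also: 0% = plate median of test compound wells and 100% = 2 mM ZnCl2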
PHOSPHO1 inh: blocks human PHOSPHO1 phosphatase activity; recombinant PHOSPHO1, absorbance phosphatase assay; inhibition, % at 13.3 µM; 1.1% of 290,000 active; AID 1565; in the data active = inhibition above about 60%
Target sequence (Q8TCT1 whole entry, looked up): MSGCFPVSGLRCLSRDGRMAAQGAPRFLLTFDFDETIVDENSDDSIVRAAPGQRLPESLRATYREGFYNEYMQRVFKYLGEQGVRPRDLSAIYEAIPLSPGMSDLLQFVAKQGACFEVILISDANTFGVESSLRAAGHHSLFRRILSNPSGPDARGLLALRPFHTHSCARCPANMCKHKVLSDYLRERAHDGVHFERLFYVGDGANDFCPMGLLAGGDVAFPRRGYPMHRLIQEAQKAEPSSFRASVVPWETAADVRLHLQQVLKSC
PfGluPho inh: PfG6PD (Plasmodium falciparum) enzyme inhibition; PfGluPho enzyme, NADPH resazurin-diaphorase fluorescence; 0.78% of 350,000 active; inhibition, % at 20 µM; AID 504690;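 active = inhibition reaching at least a set limit at 20 µM in the primary screen, cut at about 59% in these data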;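 also: 0% = DMSO wells with substrate and 100% = DMSO wells lacking glucose-6-phosphate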
ALR H2O2 inh: inhibitors of human sulfhydryl oxidase ALR; purified ALR, DTT oxidation, H2O2 HRP-luminol luminescence; P55789; inhibition, % (no concentration beside the values); 3.8% of 290,000 active;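 active = mean replicate inhibition above about 79%, with every replicate also reaching it, limit read from the data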
Target sequence (P55789 whole entry, looked up): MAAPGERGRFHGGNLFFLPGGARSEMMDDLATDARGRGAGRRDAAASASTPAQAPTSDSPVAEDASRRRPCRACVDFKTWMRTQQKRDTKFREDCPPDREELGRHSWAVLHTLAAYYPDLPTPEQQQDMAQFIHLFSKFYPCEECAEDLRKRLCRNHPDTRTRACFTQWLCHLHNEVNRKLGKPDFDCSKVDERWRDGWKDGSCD
* hit, by the source's call; u = inconclusive; x = not tested or not shown. Sampled rows, rich in hits. Any-hit rate of the full collection: about 5.6%.

SMILES	H9c2 protect	PfM18AAP inh	PHOSPHO1 inh	PfGluPho inh	ALR H2O2 inh
O=C1Cc2cc(S(=O)(=O)NCc3ccc(F)cc3)ccc2N1	1.3	x	x	-25.8	-4.1
CCCC(=O)Nc1sc(C(=O)OC)c(C)c1C(N)=O	10.6	5.1	76.7*	18.2	-11.9
Cn1cc(CCC(=O)N2CCCC(Nc3ccc(F)cc3)C2)cn1 (configuration not stated)	4.5	25.5	17.4	-5.0	u
CC(C)n1cnnc1SCC(=O)Nc1ccc(N2CCCCC2)cc1	-5.9	x	x	17.8	98.8*
N#CCCN(C(=O)Nc1ccccc1)C1CCCCC1	-0.6	x	x	8.0	x
CC(=O)Nc1ccc(S(=O)(=O)N2CCN=C2SCc2ccccc2C)cc1	-5.9	1.9	9.8	-1.2	97.8*
CC(=O)Nc1ccc(SCC(=O)Nc2cc(C)on2)cc1	-2.5	10.4	4.2	10.5	99.2*
O=C(CCN1C(=O)/C(=C\c2ccco2)SC1=S)Nc1ccc(C(=O)O)c(O)c1	-0.3	29.8*	29.8	27.7	x
CC(=O)Nc1ccc(Sc2ncccc2C(=O)Nc2ccc(F)cc2)cn1	9.0	4.9	62.0*	14.3	-2.8
CN(CC(=O)Nc1ccc(N2CCOCC2)cc1)C(=O)CSc1ccc(Br)cc1	-6.3	-6.6	40.3	0.2	70.9
Cc1nc(N2CCOCC2)[nH]c(=O)c1C(O)C(Cl)(Cl)Cl (configuration not stated)	-7.8	-5.7	-1.5	8.9	x
CC(=O)c1ccc(NC(=O)CCCN2C(=O)COc3ccc(C)cc32)cc1	-4.0	1.4	70.0*	3.4	8.0
O=C(NC1CC1)c1ccc(CSCc2ccccc2Cl)o1	-9.8	3.8	6.9	3.2	83.8*
CCN1CCN(C(=O)CCc2nc3ccccc3c(=O)[nH]2)CC1	49.8	5.6	-1.3	-15.0	-0.4
CCCCC(=O)NC(c1ccccc1)c1ccc2cccnc2c1O (configuration not stated)	41.5	-7.0	x	-30.4	-2.2
Cc1c(O)ccc2c(CN3CCOCC3)cc(=O)oc12	24.7	3.8	23.9	4.2	88.1*
CCC(C)c1ccccc1N1CC(C(=O)Nc2ccccc2N2CCCC2)CC1=O (configuration not stated)	-1.6	20.7	38.3	-1.6	70.9
COc1cccc(-c2nc(-c3ccc4c(c3)NC(=O)CO4)cs2)c1	11.3	0.1	1.7	6.3	-21.2
CCOC(=O)c1cc(C#N)c(N2CCN(c3ccc(OC)cc3)CC2)[nH]c1=O	12.6	1.0	27.7	-4.4	92.7*
CCCCC(=O)NC(=S)NNC(=O)CC#N	0.8	12.1	95.4*	-2.4	17.4
O=C(CCc1nc2ccccc2c(=O)[nH]1)N1CCN(S(=O)(=O)c2cccc(F)c2)CC1	52.2*	-1.5	x	5.7	-1.2
O=C(N/N=C/c1ccc(O)cc1O)c1ccncc1	46.6	17.4	29.9	-41.0	25.0
CC1(C(=O)NS(=O)(=O)c2cccc(Cl)c2)CCN1C(=O)C1(c2ccc(Cl)cc2)CC1 (configuration not stated)	9.1	x	x	x	x
Cc1cc2cc(C=C(C#N)C#N)c(Cl)nc2cc1C	-0.2	3.4	2.1	40.3	97.6*
O=C(CSCC(=O)OCC(=O)N1CCN(C(=O)c2ccco2)CC1)Nc1ccc(Cl)cc1	16.7	x	x	-17.5	x
SMILES	H9c2 protect	PfM18AAP inh	PHOSPHO1 inh	PfGluPho inh	ALR H2O2 inh
COc1ccc(SC[C@H](C)CN2CC[C@H](C(C)(C)C)CCC2=O)cc1	3.3	x	x	-10.1	98.5*
COc1ccc(C(CNC(=O)CCNS(=O)(=O)c2ccccc2)N2CCOCC2)cc1 (configuration not stated)	12.2	x	x	-7.9	x
Cc1cc(=O)[nH]c(SCC(=O)Nc2ccc(Br)cc2)c1C#N	-28.8	0.6	12.6	-4.5	98.9*
COc1cccc(C(C)(O)c2nc(-c3cccc(NC(C)=O)c3)cs2)c1 (configuration not stated)	-3.2	x	x	x	x
Cc1ccc(/C=C2\SC(=S)N(C3CCS(=O)(=O)C3)C2=O)cc1 (configuration not stated)	-17.4	-3.0	9.1	-15.7	1.9
CC(=O)c1ccc(NC(=S)NNC(=O)c2ccccc2[N+](=O)[O-])cc1	4.9	12.6	-8.4	-20.0	93.4*
COc1ccc(NC2CCCN(C(=O)c3cccc(N4CCNC4=O)c3)C2)cc1 (configuration not stated)	1.4	5.0	-6.1	7.8	99.3*
CC(=O)Nc1ccc(NC(=S)NC(=O)/C=C/c2ccco2)cc1	2.5	7.5	8.5	4.5	-0.4
Cc1ccc(N=Cc2cc(Cl)cc(Cl)c2O)nc1	65.4*	-5.3	-6.9	3.9	-10.1
O=C1c2ccccc2S(=O)(=O)c2cc(N3CCN(C(=O)c4ccccc4)CC3)ccc21	x	x	x	0.4	-6.1
CCOc1ccc(C(=O)OCC(=O)N2CCCC2)cc1	-4.3	-2.6	35.7	-10.0	x
CC(C)COC(=O)c1ccc2c(c1O)C(=O)c1ccccc1C2=O	-9.7	0.4	80.4*	-3.6	-31.7
CCOC(=O)C1=CCN(S(=O)(=O)c2ccc(C)cc2)C1c1ccc(C(C)C)cc1 (configuration not stated)	-5.7	x	x	x	x
COC(=O)c1ccccc1NC(=O)c1ccccc1OC	-9.5	1.4	-4.9	-11.3	2.4
COCCn1c(SCc2nc3sc(C(=O)OC)c(C)c3c(=O)[nH]2)nc2ccccc21	8.7	-0.5	92.2*	10.4	-6.6
COC(=O)c1cc(CNC(=O)c2sccc2-c2ccccc2)ccc1OC	1.0	3.1	23.8	-11.1	-0.2
COc1cc(/C=N/NC(=O)c2cccs2)ccc1O	-3.0	2.0	20.0	14.3	99.1*
Cc1ccc(C)c(NC(=O)CSc2nc3ccc(N4C(=O)c5ccccc5C4=O)cc3s2)c1	-4.4	-6.1	7.4	-1.2	86.0*
O=c1sc(Nc2ccccc2)nc2ccccc12	5.8	-3.8	-3.4	0.3	1.6
C[C@H](NC(=O)c1[nH]cnc1C(=O)Nc1ccccc1F)c1ccccc1	39.2	x	x	12.2	x
Cc1ccc(S(=O)(=O)Oc2cccc([N+](=O)[O-])c2)cc1	-2.0	x	x	18.7	x
O=C(NC1CCCC1)c1ccc(CS(=O)(=O)Cc2ccccc2Cl)o1	3.5	-4.4	24.0	13.5	4.0
COc1ccccc1N1C(=O)C2CC(C)=C(C)CC2C1=O (configuration not stated)	2.8	1.8	-5.5	9.3	-5.7
O=C(c1ccc(OC2CCN(Cc3ccccc3O)CC2)cc1)N1CCCCC1	4.6	4.0	28.7	9.6	1.1
Cc1c(O)ccc2c(CN3CCN(CCO)CC3)cc(=O)oc12	12.0	1.2	4.7	-12.3	90.0*
CCOc1cc(/C=C2\SC(=S)N(Nc3ccccc3)C2=O)ccc1O	-27.1	15.2	37.9	-23.4	80.7*
CC(C)Cc1ccc(S(=O)(=O)NCC2CCCO2)cc1 (configuration not stated)	-5.7	1.3	23.9	4.0	-1.5
C=CCc1c(C)nc2c(C)cccc2c1SC(=N)N	1.2	-1.1	38.6	2.5	99.9*
